# Publication PMC9574860, “Chemical Toolkit for PARK7: Potent, Selective, and High-Throughput” (Journal of Medicinal Chemistry, 2022)
# In all, about 7,900 compounds went through this assay and about 400 (5.1%) showed an effect of 50% or more. The sample as a whole holds a higher share of strong results than the screen did.
# Biological target: Parkinson's disease protein 7 (PARK7/DJ1) (human, UniProt Q99497)
# Assay: primary screen, percent inhibition; read as competition with a fluorescent probe by fluorescence polarization; higher = more effect of the substance
# Conditions: 100 µM
# Procedure, shortened: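 Fluorescence-polarization probe displacement (JYQ-107, 20 nM final, 2 h) after 2 h preincubation of PARK7 (0.2 μM final) with each fragment at 100 μM final. Read-out ex/em 480/520 nm; remaining activity derived from FP signal loss relative to reference controls.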
# Parkinson's disease protein 7 (PARK7/DJ1), sequence (Q99497 whole entry, looked up): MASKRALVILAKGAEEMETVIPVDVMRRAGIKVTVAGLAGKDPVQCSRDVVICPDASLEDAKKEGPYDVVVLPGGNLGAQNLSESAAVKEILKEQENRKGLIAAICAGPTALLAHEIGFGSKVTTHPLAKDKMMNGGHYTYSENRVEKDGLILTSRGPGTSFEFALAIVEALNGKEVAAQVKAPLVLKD
row,Structure (SMILES),Inhibition % [%]
1,COc1ccc(C(=O)CCl)cc1F,91.7
2,N#Cc1ccc(N2CCCC(C(N)=O)C2)cn1 (stereo not shown),6.47
3,C#CC(=O)Nc1ccc(CC(=O)O)cc1,0.397
4,COc1ccc(C2=NC(=Cc3csc(C)n3)C(=O)O2)cc1,14.1
5,CCc1noc(CC)c1CNCc1ccccc1B(O)O,2.29
6,Cc1nc(C#N)c(NC(=O)CSCC2CCCCO2)o1 (stereo not shown),12.5
7,O=C(CCl)NC(=O)Nc1ccc(Br)cc1,23.3
8,C=CC(=O)N1CCC(c2ncno2)CC1,9.72
9,O=C(CCl)N1CCOC1=O,31.6
10,O=C(CCl)Nc1ccccc1-c1ccccc1,8.41
11,C=CC(=O)N1CC(C)(C)O[C@@]2(C[C@@H]3CC[C@H]2C3)C1,10.3
12,Cc1cc(C=C(C#N)C(=O)N2CCC2)c(C)n1CC(C)C,-2.1
13,Cc1cnc(S(=O)(=O)F)nc1,33.7
14,C=CC(=O)NCCc1ccc(F)cn1,-26.8
15,C=CC(=O)Nc1cccc(OC(F)F)c1,4.3
16,CC1CC(N2CC=C(c3ccc(F)cc3)CC2)C(=O)O1 (stereo not shown),5.18
17,O=C(NCC12CCCN1CCC2)c1cccc(S(=O)(=O)F)c1,86.4
18,O=C(CCl)Nc1ccc(F)cc1Cl,13.8
19,N#CCCN(C(=O)CCl)c1ccccc1F,33.7
20,COc1ccc(N2CCN(C(=O)CCl)CC2)cc1,28.8
21,CC(NC(=O)Cn1cnc(C#N)n1)c1ccc(F)cc1F (stereo not shown),1.26
22,CCC1(c2ccccc2)NC(=O)N(NC(=O)CCl)C1=O (stereo not shown),6.48
23,O=C(CCl)Nc1ccc2c(c1)OCCCO2,57.7
24,O=C(CN1C(=O)CCC1=O)c1ccccc1F,9.1
25,O=c1onc(-c2ccccc2)n1Cc1ccncc1,1.3
26,CCCc1cc(=O)[nH]c(S)n1,8.86
27,COc1ccc(F)cc1S(=O)(=O)n1ccnc1C,3.76

row,Structure (SMILES),Inhibition % [%]
1,O=C(CCl)NC(=O)c1ccc(Cl)cc1,19.6
2,Cc1cc(C(=O)Cn2cnc(C#N)n2)c(C)n1C1CC1,17.1
3,CCc1ccc(C=CS(=O)(=O)Nc2onc(C)c2C)cc1,4.3
4,O=C(CCl)NCc1ccc(OC(F)(F)F)cc1,5.21
5,O=c1ccc2cc(S(=O)(=O)OCC(F)(F)F)ccc2o1,6.17
6,N#Cc1cc(Cl)nc(C2CC2)n1,4.67
7,C=CC(=O)N1CC(C(C)C)c2ccccc21 (stereo not shown),5.57
8,O=c1[nH]nc(-c2ccc(F)cc2)o1,6.22
9,O=C(CCl)c1ccccn1,102
10,Cc1cc(C(=O)Nc2cccc(S(=O)(=O)F)c2)c(C(F)(F)F)o1,96.8
11,CCc1c(OC(=O)NC)noc1C,84.6
12,C=CC(=O)NC1CCN(c2ncccc2F)C1 (stereo not shown),14.9
13,C=CC(=O)NCC1OCCc2ccccc21 (stereo not shown),7.98
14,O=C(c1cccs1)N1CCCCC1CCS(=O)(=O)F (stereo not shown),84.1
15,Cc1noc(C)c1Cn1c(-c2ccccc2)noc1=O,14.3
16,N#Cc1ccc(NCC2CCN(CC(F)(F)F)C2)cn1 (stereo not shown),5.73
17,C=CC(=O)NC1CCc2cn(C(C)C)nc2C1 (stereo not shown),11.9
18,O=C(c1ccccc1)N1CC(S(=O)(=O)F)C1,35.6
19,O=C(CCl)Nc1cccc(S(=O)(=O)N=C2CCCN2)c1,18.3
20,Nc1ccc(S(=O)(=O)F)c(F)c1,12.3
21,O=S(=O)(F)Cc1ccccc1,8.98
22,O=C(NCCC(=O)N1CCCCC1)c1cc(S(=O)(=O)F)c[nH]1,5.43
23,CSC1(C(=O)Nc2cccc(S(=O)(=O)F)c2)CC1,101
24,O=C(CCl)Nc1ccc2c(c1)OC1(CCCC1)O2,78.4
25,O=C(CCl)C1CCCCO1 (stereo not shown),94.5
26,N#CC(c1ccccc1)N1CCN(C(=O)CCl)CC1 (stereo not shown),18.3
27,C=CC(=O)Nc1ccc(OC)c(F)c1,4.48

row,Structure (SMILES),Inhibition % [%]
1,O=C(CCl)Nc1ccc(OCc2ccccc2)cc1,28.9
2,CN(CC(=O)Nc1ncc(S(=O)(=O)F)s1)S(C)(=O)=O,9.17
3,CC1(C)OB(c2ccc(N)c(F)c2)OC1(C)C,1.59
4,O=S(=O)(F)c1ccc(S(=O)(=O)Nc2nccs2)cc1,64
5,CC(c1ccccc1)N(C)C(=O)Cn1cnc(C#N)n1 (stereo not shown),7.46
6,CC1CCN(C(=O)C=Cc2cn(C)c(=O)n(C)c2=O)CC1,10.9
7,O=C(O)c1ccoc1CS,64.1
8,O=C(CCCl)Nc1ccc2c(c1)CCC2,4.93
9,C=CC(=O)N1CCc2nc(-c3ccccc3)sc2C1,16.7
10,N#Cc1ccnc(C(=O)O)c1,1.71
11,O=C(CCl)N1CCN(C(=O)C2CC2)CC1,56.1
12,CN(Cc1ccc(-c2ccc(Cl)cc2)o1)C(=O)CCl,79.2
13,CC1=NOC(=O)C1CC(=O)O (stereo not shown),99
14,C=CC(=O)N1CCCN(C(=O)c2cccc(F)c2)CC1,2.43
15,Cc1n[nH]c(C)c1CNc1ccc(Cl)c(C#N)n1,1.98
16,C=CC(=O)NCCN1C(=O)Cc2ccccc21,11
17,CC1(C)OB(c2cc3ccccc3cc2Br)OC1(C)C,11.9
18,O=C1Cc2cc(C(=O)CCl)ccc2N1,81.4
19,O=C(CCl)Nc1cccc(Br)c1,29.1
20,CC(c1ccc(F)c(F)c1)N(C)C(=O)CCl (stereo not shown),92.5
21,CN(Cc1ccccc1Cl)C(=O)n1ccnc1,2.68
22,O=C(CCl)NNC(=O)c1ccccc1,-3.2
23,Cc1cccc(NC(=O)CCl)c1,8.99
24,CC(C)N(C)C(=O)CCc1ccc(S(=O)(=O)F)cc1,4.68
25,CNC(=O)Oc1cccc(O)c1,37.6
